Measurements: the supplement of paper PMC11732987, “Enantioselective OTUD7B fragment discovery through chemoproteomics screening and high-throughput optimisation” (Communications Chemistry, 2025)

Legend:
Assay in all cases: log2 ratio of Biotin-Ahx-Ub-VS probe labelling (fragment/DMSO); higher = less target engagement (more negative = stronger competition), active = hit call of the paper (q ≤ 0.05, log2 ratio ≤ -1)
Conditions in all cases: compound concentration: 200 uM; treatment time: 3 h
OTUD6B = target: T1, OTUD6B (UniProt Q8N6M0)
T1 sequence (whole entry): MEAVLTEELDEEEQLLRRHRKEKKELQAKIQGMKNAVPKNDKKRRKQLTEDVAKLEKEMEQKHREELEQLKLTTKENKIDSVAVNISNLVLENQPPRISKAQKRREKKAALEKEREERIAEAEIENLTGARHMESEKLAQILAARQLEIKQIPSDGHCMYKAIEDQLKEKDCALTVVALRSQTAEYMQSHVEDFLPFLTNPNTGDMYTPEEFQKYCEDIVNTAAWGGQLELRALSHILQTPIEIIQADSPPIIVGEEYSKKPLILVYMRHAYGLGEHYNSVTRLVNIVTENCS
How it was run: (§1)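 Fragment (200 µM) or vehicle was incubated for 3 h with triplicate HEK293T lysate samples of 495 µg, which were then treated with Biotin-Ahx-Ub-VS at 0.5 µM final for 1 h. Labelled DUBs were enriched on NeutrAvidin, digested with LysC and trypsin, and analysed by diaPASEF LC-MS/MS. Values are average log2 fragment/vehicle ratios from an unpaired t-test on global-median-normalised Spectronaut label-free quantities, using proteins with ≥2 unique peptides.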

OTUD7B = target: T2, OTUD7B (UniProt Q6GQQ9)
T2 sequence (whole entry): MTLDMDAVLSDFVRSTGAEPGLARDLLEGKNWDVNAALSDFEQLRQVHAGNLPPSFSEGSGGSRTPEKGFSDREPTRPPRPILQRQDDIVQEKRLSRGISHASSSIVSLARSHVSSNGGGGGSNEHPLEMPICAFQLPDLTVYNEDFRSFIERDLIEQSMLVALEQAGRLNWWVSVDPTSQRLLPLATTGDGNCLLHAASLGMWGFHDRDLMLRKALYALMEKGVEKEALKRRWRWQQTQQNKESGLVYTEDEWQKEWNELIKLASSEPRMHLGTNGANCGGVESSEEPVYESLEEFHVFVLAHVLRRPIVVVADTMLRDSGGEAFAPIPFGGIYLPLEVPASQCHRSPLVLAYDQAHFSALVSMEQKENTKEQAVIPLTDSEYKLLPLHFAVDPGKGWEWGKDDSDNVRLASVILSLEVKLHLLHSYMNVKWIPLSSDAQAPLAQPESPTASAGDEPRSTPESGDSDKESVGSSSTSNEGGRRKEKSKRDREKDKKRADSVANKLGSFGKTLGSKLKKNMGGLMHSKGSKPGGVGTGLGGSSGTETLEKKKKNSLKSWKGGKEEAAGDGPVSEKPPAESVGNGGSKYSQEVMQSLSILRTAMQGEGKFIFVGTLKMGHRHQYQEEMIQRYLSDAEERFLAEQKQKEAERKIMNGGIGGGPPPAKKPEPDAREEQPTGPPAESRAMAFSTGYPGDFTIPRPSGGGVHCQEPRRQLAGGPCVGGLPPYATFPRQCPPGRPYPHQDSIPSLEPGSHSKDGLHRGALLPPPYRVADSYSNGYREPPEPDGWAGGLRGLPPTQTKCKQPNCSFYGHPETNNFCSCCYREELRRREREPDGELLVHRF
How it was run: as §1

PRPF8 = PRPF8 (UniProt Q6P2Q9)
How it was run: as §1

PSMD7 = target: T3, PSMD7 (UniProt P51665)
T3 sequence (whole entry): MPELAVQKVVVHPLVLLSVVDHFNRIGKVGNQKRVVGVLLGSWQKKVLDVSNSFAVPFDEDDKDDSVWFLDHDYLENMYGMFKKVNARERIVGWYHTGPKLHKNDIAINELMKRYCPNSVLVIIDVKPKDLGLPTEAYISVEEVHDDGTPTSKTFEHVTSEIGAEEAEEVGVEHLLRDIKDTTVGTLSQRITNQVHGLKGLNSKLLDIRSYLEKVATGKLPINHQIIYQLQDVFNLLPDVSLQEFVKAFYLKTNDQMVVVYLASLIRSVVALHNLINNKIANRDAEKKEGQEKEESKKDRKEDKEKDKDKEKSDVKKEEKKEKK
How it was run: as §1

UCHL1 = UCHL1 (UniProt P09936)
How it was run: as §1

UCHL3 = target: T4, UCHL3 (UniProt P15374)
T4 sequence (whole entry): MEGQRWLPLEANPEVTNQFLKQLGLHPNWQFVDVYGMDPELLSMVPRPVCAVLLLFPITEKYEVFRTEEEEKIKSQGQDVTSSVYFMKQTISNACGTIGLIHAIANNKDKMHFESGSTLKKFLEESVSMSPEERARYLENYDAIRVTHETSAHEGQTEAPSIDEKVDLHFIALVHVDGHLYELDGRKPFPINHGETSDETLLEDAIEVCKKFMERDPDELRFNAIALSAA
How it was run: as §1

UCHL5 = target: T5, UCHL5 (UniProt Q9Y5K5)
T5 sequence (whole entry): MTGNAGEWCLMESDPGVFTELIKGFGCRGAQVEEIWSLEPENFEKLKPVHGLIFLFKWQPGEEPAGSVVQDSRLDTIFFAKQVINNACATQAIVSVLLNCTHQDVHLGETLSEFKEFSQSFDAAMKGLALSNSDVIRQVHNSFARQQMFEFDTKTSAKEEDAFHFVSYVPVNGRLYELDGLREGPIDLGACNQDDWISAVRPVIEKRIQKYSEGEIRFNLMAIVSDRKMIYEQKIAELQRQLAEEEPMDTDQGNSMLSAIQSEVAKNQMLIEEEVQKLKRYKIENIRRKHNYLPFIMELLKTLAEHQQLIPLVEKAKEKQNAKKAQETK
How it was run: as §1

USP10 = USP10 (UniProt Q14694)
How it was run: as §1

USP15 = target: T6, USP15 (UniProt Q9Y4E8)
T6 sequence (whole entry): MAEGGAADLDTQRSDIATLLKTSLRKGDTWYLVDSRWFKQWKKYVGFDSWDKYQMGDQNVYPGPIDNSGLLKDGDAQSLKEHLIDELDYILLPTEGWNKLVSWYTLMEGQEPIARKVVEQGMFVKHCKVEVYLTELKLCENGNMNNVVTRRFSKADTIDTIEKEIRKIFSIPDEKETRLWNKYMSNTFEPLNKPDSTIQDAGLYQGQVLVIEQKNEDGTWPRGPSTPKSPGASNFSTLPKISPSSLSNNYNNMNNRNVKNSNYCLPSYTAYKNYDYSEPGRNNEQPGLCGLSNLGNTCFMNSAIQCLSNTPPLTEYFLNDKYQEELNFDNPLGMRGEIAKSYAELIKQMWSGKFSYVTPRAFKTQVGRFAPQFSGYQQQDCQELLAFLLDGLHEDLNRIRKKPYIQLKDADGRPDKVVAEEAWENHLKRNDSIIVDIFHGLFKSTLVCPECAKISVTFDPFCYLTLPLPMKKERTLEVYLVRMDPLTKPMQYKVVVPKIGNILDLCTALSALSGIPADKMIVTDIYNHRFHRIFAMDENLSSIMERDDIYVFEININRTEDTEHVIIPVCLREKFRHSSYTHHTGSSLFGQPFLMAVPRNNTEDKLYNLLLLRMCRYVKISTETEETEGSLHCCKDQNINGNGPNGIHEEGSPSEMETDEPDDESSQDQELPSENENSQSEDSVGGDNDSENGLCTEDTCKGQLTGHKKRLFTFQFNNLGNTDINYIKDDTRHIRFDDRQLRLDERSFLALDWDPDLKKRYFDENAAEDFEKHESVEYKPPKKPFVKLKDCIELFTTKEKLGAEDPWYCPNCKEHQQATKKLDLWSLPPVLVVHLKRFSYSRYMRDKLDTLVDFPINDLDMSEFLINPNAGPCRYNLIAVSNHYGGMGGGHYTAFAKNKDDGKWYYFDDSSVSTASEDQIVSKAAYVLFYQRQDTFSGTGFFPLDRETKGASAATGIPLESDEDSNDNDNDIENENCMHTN
How it was run: as §1

USP16 = USP16 (UniProt Q9Y5T5)
How it was run: as §1

Measured: log2 ratio of Biotin-Ahx-Ub-VS probe labelling

Chain of UCHL1 (P09936 whole entry, looked up): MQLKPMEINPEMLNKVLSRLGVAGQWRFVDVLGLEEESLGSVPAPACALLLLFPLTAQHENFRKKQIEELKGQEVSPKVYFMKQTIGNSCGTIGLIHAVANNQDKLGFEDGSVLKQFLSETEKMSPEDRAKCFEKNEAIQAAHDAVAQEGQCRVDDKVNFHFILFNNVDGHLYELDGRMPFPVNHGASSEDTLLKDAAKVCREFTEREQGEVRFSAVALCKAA
Chain of USP16 (Q9Y5T5 whole entry, looked up): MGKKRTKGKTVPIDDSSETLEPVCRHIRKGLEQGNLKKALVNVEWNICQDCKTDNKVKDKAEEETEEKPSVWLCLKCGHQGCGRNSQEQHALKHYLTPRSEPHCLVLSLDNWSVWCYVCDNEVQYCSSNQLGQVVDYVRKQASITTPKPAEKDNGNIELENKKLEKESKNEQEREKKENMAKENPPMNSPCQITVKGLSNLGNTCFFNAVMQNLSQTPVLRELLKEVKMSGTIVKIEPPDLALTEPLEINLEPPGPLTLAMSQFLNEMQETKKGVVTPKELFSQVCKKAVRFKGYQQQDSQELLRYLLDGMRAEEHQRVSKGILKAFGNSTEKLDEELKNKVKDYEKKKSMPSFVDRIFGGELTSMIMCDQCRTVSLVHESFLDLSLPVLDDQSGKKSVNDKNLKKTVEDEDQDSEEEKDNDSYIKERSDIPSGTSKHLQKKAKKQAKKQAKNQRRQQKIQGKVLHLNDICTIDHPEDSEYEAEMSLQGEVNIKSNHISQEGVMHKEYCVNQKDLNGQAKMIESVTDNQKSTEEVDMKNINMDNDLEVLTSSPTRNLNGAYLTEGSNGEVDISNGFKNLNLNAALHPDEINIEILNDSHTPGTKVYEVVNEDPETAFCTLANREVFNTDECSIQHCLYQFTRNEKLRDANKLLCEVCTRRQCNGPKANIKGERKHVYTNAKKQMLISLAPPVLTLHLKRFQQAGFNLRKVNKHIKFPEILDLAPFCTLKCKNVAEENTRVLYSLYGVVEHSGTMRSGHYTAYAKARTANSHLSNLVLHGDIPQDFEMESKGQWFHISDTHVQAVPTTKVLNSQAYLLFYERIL
Chain of USP10 (Q14694 whole entry): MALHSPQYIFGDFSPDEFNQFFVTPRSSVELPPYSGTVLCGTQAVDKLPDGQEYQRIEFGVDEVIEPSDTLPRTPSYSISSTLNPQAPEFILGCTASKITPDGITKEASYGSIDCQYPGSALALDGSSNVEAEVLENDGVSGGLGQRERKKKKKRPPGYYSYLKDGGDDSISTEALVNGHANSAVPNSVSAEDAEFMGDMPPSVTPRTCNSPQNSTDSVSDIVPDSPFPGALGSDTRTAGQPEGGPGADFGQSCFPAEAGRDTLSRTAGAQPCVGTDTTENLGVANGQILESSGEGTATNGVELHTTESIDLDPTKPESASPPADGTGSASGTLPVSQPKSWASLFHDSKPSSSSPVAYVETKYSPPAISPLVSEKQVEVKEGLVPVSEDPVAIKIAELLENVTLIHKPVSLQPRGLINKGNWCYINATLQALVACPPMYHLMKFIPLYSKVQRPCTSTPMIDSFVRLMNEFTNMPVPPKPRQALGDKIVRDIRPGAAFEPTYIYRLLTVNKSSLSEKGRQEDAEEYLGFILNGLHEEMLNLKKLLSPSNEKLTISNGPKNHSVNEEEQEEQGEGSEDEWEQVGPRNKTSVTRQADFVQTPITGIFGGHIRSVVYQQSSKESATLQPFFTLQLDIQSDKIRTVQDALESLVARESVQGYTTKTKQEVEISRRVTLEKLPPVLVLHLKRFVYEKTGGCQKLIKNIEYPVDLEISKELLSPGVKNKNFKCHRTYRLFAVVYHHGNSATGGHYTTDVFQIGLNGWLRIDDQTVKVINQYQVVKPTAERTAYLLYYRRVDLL

C/C(=C\CNC(=O)CCl)c1cnn(C)c1.Cl
active: UCHL1 -1.27
inactive: OTUD6B -0.0447 | OTUD7B -0.863 | PRPF8 0.0944 | PSMD7 0.0605 | UCHL3 0.15 | UCHL5 -0.0212 | USP10 -0.19 | USP15 -0.476 | USP16 -0.58
